High-throughput results deposited in PubChem BioAssay by The Scripps Research Institute Molecular Screening Center.
TEAD-YAP inh = TEAD-YAP interaction inhibition; HEK-TIYL cells, TEAD-Gal4/YAP UAS-luciferase luminescence; 1.4% of 640,000 active; inhibition, % at 9.12 µM; AID 1259422; in the data active means inhibition above about 32%
FBW7 act = activators of human E3 ligase FBW7. 0.13% of 650,000 active. Q969H0. normalized activity (activation), % at 26.1 µM. AlphaScreen FBW7–phospho-cyclin E peptide binding, activator screen; in the data active means normalized activity above about 1.9%;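 further: purified mutant Fbw7 with reduced substrate affinity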
MITF primary = blocks human microphthalmia-associated transcription factor | inhibition, % at 2.6 µM | 0.91% of 650,000 active | AlphaScreen MITF homodimerization, bead proximity signal; in the data active means inhibition above about 50%
GPR151 activ = activates the human receptor GPR151; Q8TDV0; PathHunter beta-arrestin GPR151 cells, luminescence; activation, % at 11.2 µM; 1% of 650,000 active; AID 1508602; in the data active means activation above about 4.9%
GPR151 conf act = confirmation of human GPR151 activators; shares compounds with GPR151 activ; GPR151 PathHunter beta-arrestin cells, luminescence, 90 min; % of EA-reagent control over plate median; activation, % at 11.2 µM; 6,700 tested, under 10 active; AID 1508609;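 active means mean percent activation across replicates above the confirmation screen cutoff of 4.91%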
GPR119 ag = GPR119 activation, counter-screen for GPR151 activators; shares compounds with GPR151 activ; GPR119 PathHunter beta-arrestin cells, luminescence, 90 min; 0 = compound-well median, 100 = enzyme-acceptor control; activation, % at 11.2 µM; 0.3% of 6,700 active;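 active means mean percent activation in the counterscreen above 29.09%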;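 further: counterscreen on off-target GPR119 to flag nonselective hits from the GPR151 activator screen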
Target sequence (Q8TDV5 whole entry, looked up): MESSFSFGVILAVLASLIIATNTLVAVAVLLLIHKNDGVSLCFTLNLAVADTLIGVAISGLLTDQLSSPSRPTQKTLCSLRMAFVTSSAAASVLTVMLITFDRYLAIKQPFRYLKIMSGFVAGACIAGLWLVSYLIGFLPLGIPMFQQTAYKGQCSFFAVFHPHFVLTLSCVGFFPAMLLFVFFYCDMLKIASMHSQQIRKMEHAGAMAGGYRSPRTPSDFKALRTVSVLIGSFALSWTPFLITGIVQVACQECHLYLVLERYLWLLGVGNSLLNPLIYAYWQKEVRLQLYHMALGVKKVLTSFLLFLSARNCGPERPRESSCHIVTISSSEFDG
A number is an active result; ! = not active in a repeat. Compounds with a hit are over-represented: about 3.5% of the library has one in this group of screens.

What do the screens show for `Cc1ccc(C2=NS(=O)(=O)N(C)C(C(=O)Nc3ccc(F)cc3F)=C2)cc1`?
TEAD-YAP inh: inactive; FBW7 act: inactive; MITF primary: inactive; GPR151 activ: 11.5; GPR151 conf act: inactive; GPR119 ag: inactive

Results for CN(C)CCCN(Cc1ccc2c(c1)OCO2)C(=O)NC1CCCCC1 ?
TEAD-YAP inh: inactive; FBW7 act: inactive; MITF primary: inactive; GPR151 activ: 5.2; GPR151 conf act: inactive; GPR119 ag: inactive

What do the screens show for `Cc1nnc2c(Nc3ccccc3N3CCCCC3)nc3ccccc3n12`?
TEAD-YAP inh: inactive; FBW7 act: inactive; MITF primary: inactive; GPR151 activ: inactive

Results for COc1ccc(NC(=O)CNC(=O)c2cccc(C)c2)cc1 ?
TEAD-YAP inh: inactive; FBW7 act: inactive; MITF primary: inactive; GPR151 activ: 8.1; GPR151 conf act: inactive; GPR119 ag: inactive

What do the screens show for `Cn1c(=O)c2c(nc(SCCO)n2Cc2cccc3ccccc23)n(C)c1=O`?
TEAD-YAP inh: inactive; FBW7 act: inactive; MITF primary: inactive; GPR151 activ: inactive

How did COc1ccccc1C(=O)Nc1nnc(S(=O)(=O)N2CCOCC2)s1 do in these assays?
TEAD-YAP inh: inactive; FBW7 act: inactive; MITF primary: inactive; GPR151 activ: 7.9; GPR151 conf act: inactive; GPR119 ag: inactive

What do the screens show for `Cc1nc2c(C(=O)N3CCCC3)cnn2c(C)c1Cc1cccc(Cl)c1`?
TEAD-YAP inh: inactive; FBW7 act: inactive; MITF primary: inactive; GPR151 activ: 5.5; GPR151 conf act: inactive; GPR119 ag: inactive

What do the screens show for `Cc1ccc(S(=O)(=O)N2CCC(c3nc(-c4ccccc4C)no3)CC2)cc1`?
TEAD-YAP inh: inactive; FBW7 act: inactive; MITF primary: inactive; GPR151 activ: 6.2; GPR151 conf act: inactive; GPR119 ag: inactive

How did CCCNc1nc(-c2c(C)nn(C)c2C)nc2c1ncn2-c1ccsc1 do in these assays?
TEAD-YAP inh: inactive; FBW7 act: inactive; MITF primary: inactive; GPR151 activ: inactive

What do the screens show for `Cc1ccc(NC(=O)CSCC(=O)NCc2cccs2)c(C)c1`?
TEAD-YAP inh: inactive; FBW7 act: inactive; MITF primary: inactive; GPR151 activ: inactive

What do the screens show for `CCOc1ccc(C(=S)N2CCCCC2)cc1`?
TEAD-YAP inh: inactive; FBW7 act: inactive; MITF primary: inactive; GPR151 activ: 6.2; GPR151 conf act: inactive; GPR119 ag: inactive

How did Cc1cc(OCCOCCN2CCN(C)CC2)cc(C(C)C)c1 do in these assays?
TEAD-YAP inh: inactive; FBW7 act: inactive; MITF primary: inactive; GPR151 activ: inactive

How did NC(=O)c1cc2ccccc2o/c1=N\NC(=O)c1ccccc1Nc1ccccc1 do in these assays?
TEAD-YAP inh: inactive; FBW7 act: inactive; MITF primary: inactive; GPR151 activ: inactive

Results for CC(C)c1ccc(NC(=O)C(c2ccc3c(c2)OCO3)N(Cc2ccccc2)c2ccccc2)cc1 (stereo not drawn) ?
TEAD-YAP inh: inactive; FBW7 act: inactive; MITF primary: inactive; GPR151 activ: 5.7; GPR151 conf act: inactive; GPR119 ag: inactive

What do the screens show for `Cc1cc(=O)nc2c3ccccc3n(C(C)C(=O)N3CCN(c4ccccc4)CC3)n12` (stereo not drawn)?
TEAD-YAP inh: inactive; FBW7 act: inactive; MITF primary: inactive; GPR151 activ: inactive

Results for CCc1ccc(N(CC(=O)NC)S(C)(=O)=O)cc1 ?
TEAD-YAP inh: inactive; FBW7 act: inactive; MITF primary: inactive; GPR151 activ: 5.3; GPR151 conf act: inactive; GPR119 ag: inactive

How did CCN(CC)C(=O)C1CCCN(c2nc(NCc3cccnc3)c3ncn(-c4ccsc4)c3n2)C1 (stereo not drawn) do in these assays?
TEAD-YAP inh: 37; FBW7 act: inactive; MITF primary: inactive; GPR151 activ: 6.6; GPR151 conf act: inactive; GPR119 ag: inactive

Results for O=C(CSc1nc2ccc(Nc3nc(N4CCOCC4)nc(N4CCOCC4)n3)cc2s1)NC1CC1 ?
TEAD-YAP inh: inactive; FBW7 act: inactive; MITF primary: inactive; GPR151 activ: 9.3; GPR151 conf act: inactive; GPR119 ag: inactive

What do the screens show for `CCOc1ccc(S(=O)(=O)N2CCN(CC(O)c3ccccc3)CC2)cc1` (stereo not drawn)?
TEAD-YAP inh: inactive; FBW7 act: inactive; MITF primary: inactive; GPR151 activ: inactive

How did O=C(Nc1ccccc1Cl)c1scc2c1CCCC2 do in these assays?
TEAD-YAP inh: inactive; FBW7 act: inactive; MITF primary: inactive; GPR151 activ: inactive

What do the screens show for `O=C(Nc1cccnc1)c1cc2n(n1)C(C(F)(F)F)CC(c1ccc(Cl)cc1)N2` (stereo not drawn)?
TEAD-YAP inh: inactive; FBW7 act: inactive; MITF primary: inactive; GPR151 activ: 5.0; GPR151 conf act: inactive; GPR119 ag: inactive

What do the screens show for `O=C1OC(c2ccco2)=N/C1=C\c1cccc(C(F)(F)F)c1`?
TEAD-YAP inh: inactive; FBW7 act: inactive; MITF primary: inactive; GPR151 activ: inactive

What do the screens show for `CCc1c(C#N)c(N)nc(SCC(=O)c2cc3ccccc3oc2=O)c1C#N`?
TEAD-YAP inh: inactive; FBW7 act: inactive; MITF primary: inactive; GPR151 activ: 9.9; GPR151 conf act: inactive; GPR119 ag: inactive

What do the screens show for `Cc1ccc2oc3c(c(=O)c2c1)C(c1ccccc1)N(CCCN1CCOCC1)C3=O` (stereo not drawn)?
TEAD-YAP inh: inactive; FBW7 act: inactive; MITF primary: inactive; GPR151 activ: inactive

What do the screens show for `O=C(COc1ccc(C(F)(F)F)cc1[N+](=O)[O-])Nc1ccc(Cl)cc1`?
TEAD-YAP inh: inactive; FBW7 act: inactive; MITF primary: inactive; GPR151 activ: inactive

Results for Cc1cc(C)cc(NS(=O)(=O)c2ccc3c(c2)OCCCO3)c1 ?
TEAD-YAP inh: inactive; FBW7 act: inactive; MITF primary: inactive; GPR151 activ: inactive

Results for CCOC(=O)C1CCN(CNC(=O)c2ccc(Cl)cc2)CC1 ?
TEAD-YAP inh: inactive; FBW7 act: inactive; MITF primary: inactive; GPR151 activ: inactive

Results for CCOc1cc(CN2CCN(C3CCCCC3)C(CCO)C2)ccc1O (stereo not drawn) ?
TEAD-YAP inh: inactive; FBW7 act: inactive; MITF primary: inactive; GPR151 activ: inactive

What do the screens show for `CN(C)CCCOc1nn(Cc2ccccc2)c2ccccc12`?
TEAD-YAP inh: inactive; FBW7 act: inactive; MITF primary: inactive; GPR151 activ: 6.2!; GPR151 conf act: inactive; GPR119 ag: inactive

Results for COc1ccc(-c2ncc(C(=O)NCCN(C(C)C)C(C)C)s2)cc1 ?
TEAD-YAP inh: inactive; FBW7 act: inactive; MITF primary: inactive; GPR151 activ: 7.8; GPR151 conf act: inactive; GPR119 ag: inactive

Results for C#CCOc1ccc(Cl)cc1C1C2=C(CC(C)(C)CC2=O)N(C)C2=C1C(=O)CC(C)(C)C2 ?
TEAD-YAP inh: inactive; FBW7 act: inactive; MITF primary: inactive; GPR151 activ: 5.1; GPR151 conf act: inactive; GPR119 ag: inactive

How did COc1ccc(-c2cc(=O)oc3c(C)c(OCC(C)=O)ccc23)cc1 do in these assays?
TEAD-YAP inh: inactive; FBW7 act: inactive; MITF primary: inactive; GPR151 activ: inactive

What do the screens show for `C[C@@H](O)[C@@H]1NC(=O)[C@H]2CN(S(=O)(=O)c3ccccc3F)CCN2C1=O`?
TEAD-YAP inh: inactive; FBW7 act: inactive; MITF primary: inactive; GPR151 activ: inactive
